Measured values taken from PubChem BioAssay (Tox21).
Values joined by “and” are separate entries in the source; they are usually repeats but may differ in a detail not shown here. Identical values can stand only once. Results filed as inconclusive are left out. Active and inactive are the calls of the source. Unless noted, calls come from the whole dose curve; as a rule, active = well fitted curve in the direction sought with a large enough effect in the repeat runs; inconclusive = weak or mixed curves; inactive = no such curve, though single readings can be large; an effect the other way counts as inactive or inconclusive.

Legend:
[1] = A CellTox Green Cytotoxicity Assay to monitor cytotoxicity in HepG2 cells - 8 hour (AID 1224890); note: nearly all actives have a fitted effect of over 45% in size
How it was run: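 HepG2 cells, 600/well, preincubated 5 h with CellTox Green dye, then exposed to Tox21 compounds in DMSO at 37 C for up to 40 h. Dead-cell DNA fluorescence read at the indicated time point.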

[2] = qHTS assay to identify small molecule antagonists of the estrogen receptor alpha (ER-alpha) signaling pathway using the BG1 cell line in the presence of 0.1 nM 17-beta-estradiol - cell viability counter screen (AID 1259241); note: nearly all actives have a fitted effect of over 40% in size; note: potency is the fitted concentration of half-maximal effect
How it was run: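 Following 5 days in phenol red-free medium with charcoal-stripped serum, VM7Luc4E2 cells received test compounds alongside 0.1 nM 17beta-estradiol (final) at 37C for 22 hr. Live cells were then quantified via protease-substrate fluorescence.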

[3] = qHTS assay to identify small molecule antagonists of the androgen receptor (AR) signaling pathway using the MDA cell line in the presence of 0.5 nM R1881 - cell viability counter screen (AID 1259242); note: nearly all actives have a fitted effect of over 45% in size; note: potency is the fitted concentration of half-maximal effect
How it was run: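 MDA-kb2 cells (MMTV-luciferase, AR/GR responsive) were treated with compounds plus 0.5 nM R1881 (final) for 16 hr at 37C, 0% CO2. Viability was then read in the same wells as live-cell protease fluorescence (CellTiter-Fluor, 30 min).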

[4] = target: Estrogen receptor (Homo sapiens) (UniProt P03372); assay: qHTS assay to identify small molecule antagonists of the estrogen receptor alpha (ER-alpha) signaling pathway using the BG1 cell line in the presence of 0.1 nM 17-beta-estradiol (AID 1259244); note: nearly all actives have a fitted effect of over 50% in size; note: potency is the fitted concentration of half-maximal effect
How it was run: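 VM7Luc4E2 cells (endogenous full-length ER-alpha, 4×ERE-luciferase), kept 5 days in phenol red-free, charcoal-stripped FBS medium; 4,000 cells/well. Compounds added with 0.1 nM (final) 17beta-estradiol, 22 hr at 37C; luminescence read with ONE-Glo after 30 min.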

[5] = qHTS assay to identify small molecule HDAC inhibitors (AID 1259364); note: top concentration of the series differs between compounds; nearly all actives have a fitted effect of over 45% in size
How it was run: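 Wild-type HCT-116 cells, plated overnight at 37 C, exposed to compounds 2 hr at 37 C; luminogenic HDAC-Glo substrate then added 30 min at room temperature. Luminescence reports relative endogenous class I/II HDAC activity.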

[6] = qHTS assay to identify small molecule HDAC inhibitors - cell viability counter screen (AID 1259365); note: series mostly up to about 92 µM; nearly all actives have a fitted effect of over 50% in size
How it was run: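 HCT-116 wild-type, overnight attachment; 2hr drug exposure, 37C; CellTiter-Glo luminescent ATP readout after 30min RT.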

[7] = qHTS assay to identify small molecule agonists of the sonic hedgehog signaling (Shh) pathway (AID 1259368; calls by dose curve; note: nearly all actives have a fitted effect of over 15% in size; note: potency is the fitted concentration of half-maximal effect)
How it was run: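 NIH/3T3-derived 3T3Gli1-Luc cells with stably integrated Gli1-driven firefly luciferase, 2,000 cells/well, compounds added after 4 hr. Incubated 24 hr at 37C, 5% CO2; luminescence read after 30 min with luciferase reagent at room temperature.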

[8] = qHTS assay to identify small molecule antagonists of the sonic hedgehog signaling (Shh) pathway (AID 1259369; calls by dose curve; note: nearly all actives have a fitted effect of over 45% in size; note: potency is the fitted concentration of half-maximal effect)
How it was run: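 NIH/3T3-derived Gli1-Luc reporter cells plated 4 h, dosed with compound, then stimulated with conditioned medium for 24 h at 37 C. Firefly luciferase luminescence read after 30 min with detection reagent at room temperature.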

[9] = target: Estrogen receptor beta (Homo sapiens) (UniProt Q92731); assay: qHTS assay to identify small molecule antagonists of the estrogen receptor beta (ER-beta) signaling pathway (AID 1259378; active = well fitted inhibition curve with a large enough effect in the signal ratio in the repeat runs, not every such curve was filed as active; the % refers to the signal ratio)
How it was run: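 ER-beta-UAS-bla HEK293T (GripTite) cells in 2% charcoal-stripped FBS medium were preincubated 6 hr at 37C, dosed with compound, then stimulated with 1 nM E2 (final) for 16 hr; beta-lactamase reporter read by B/G FRET fluorescence after 2 hr substrate loading.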

[10] = qHTS assay to identify small molecule agonists of the estrogen receptor beta (ER-beta) signaling pathway - cell viability counter screen (AID 1259380); note: nearly all actives have a fitted effect of over 30% in size; note: potency is the fitted concentration of half-maximal effect
How it was run: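 ER-beta-UAS-bla HEK293T cells in medium with 2% charcoal-stripped FBS, pre-incubated 6 hr, then treated 16 hr at 37C. Cytotoxicity read in the same wells by CellTiter-Glo luminescence after 30 min at room temperature.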

[11] = qHTS assay to identify small molecule antagonists of the estrogen receptor beta (ER-beta) signaling pathway - cell viability counter screen (AID 1259382); note: series mostly up to about 92 µM; nearly all actives have a fitted effect of over 55% in size
How it was run: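 ER-beta-UAS-bla HEK293T cells in 2% charcoal-stripped FBS medium, treated with compound plus 1 nM 17-beta-estradiol for 16 h at 37C. Viability read by CellTiter-Glo luminescence after 30 min at room temperature in the same wells.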

[12] = qHTS assay to identify small molecule agonists or antagonists of the thyroid stimulating hormone receptor (TSHR) signaling pathway - wild type cell line counter screen (AID 1259384; calls by dose curve)
How it was run: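 Wild-type HEK293 cells were plated 18 h at 37 C/5% CO2, pin-dosed with compound plus Ro20-1724 medium, held 30 min at room temperature, then given cAMP-d2 and anti-cAMP-cryptate; fluorescence was read after 1 h. Fifteen concentrations, triplicate.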

[13] = qHTS assay to identify small molecule agonists of the sonic hedgehog signaling (Shh) pathway - cell viability counter screen (AID 1259366); note: nearly all actives have a fitted effect of over 50% in size; note: potency is the fitted concentration of half-maximal effect
How it was run: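 Compounds in DMSO were pin-transferred onto 3T3 Gli1-Luc cells that had settled 4hr; plates then stood 24hr at 37C and 5% CO2. One hour before the end, CellTiter-Fluor was added and fluorescence recorded.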

[14] = qHTS assay to identify small molecule antagonists of the sonic hedgehog signaling (Shh) pathway - cell viability counter screen (AID 1259367); note: nearly all actives have a fitted effect of over 55% in size; note: potency is the fitted concentration of half-maximal effect
How it was run: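 After a 4 hr settling period, 3T3 Gli1-Luc cells were treated with DMSO-dissolved chemicals and conditioned medium, kept 24 hr at 37C in 5% CO2, and assayed for viability by CellTiter-Fluor fluorescence following 1 hr reagent incubation.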

[15] = qHTS assay to identify small molecule agonists of the androgen receptor (AR) signaling pathway in the presence of an antagonist - cell viability counter screen (AID 1259379); note: nearly all actives have a fitted effect of over 25% in size; note: potency is the fitted concentration of half-maximal effect
How it was run: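 MDA-kb2 cells (MMTV-luciferase, AR/GR), 3,000/well, 5 h attachment, then 3.0 µM nilutamide (final) and compounds at 15 concentrations. Viability by CellTiter-Fluor fluorescence after 16 h at 37 °C, 0% CO2, in the reporter wells.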

[16] = target: Estrogen receptor (Homo sapiens) (UniProt P03372); assay: qHTS assay to identify small molecule agonists of the estrogen receptor alpha (ER-alpha) signaling pathway in the presence of an antagonist (AID 1259383; calls by dose curve; note: top concentration of the series differs between compounds; nearly all actives have a fitted effect of over 15% in size)
How it was run: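 VM7Luc4E2 cells express endogenous full-length ER-alpha with an ERE-luciferase reporter and were hormone-deprived for 5 days. Compounds at 15 concentrations were added with 10.0nM ICI-182,780 for 22hr at 37C. Luminescence was read with ONE-Glo.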

[17] = target: Estrogen receptor beta (Homo sapiens) (UniProt Q92731); assay: qHTS assay to identify small molecule agonists of the estrogen receptor beta (ER-beta) signaling pathway (AID 1259377; active = well fitted activation curve with a large enough effect in the signal ratio in the repeat runs, not every such curve was filed as active; the % refers to the signal ratio)
How it was run: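 qHTS in ER-beta-UAS-bla HEK293T cells: 6 hr settling, then 16 hr compound at 37C, then LiveBLAzer substrate 2 h at RT before fluorescence reading.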

[18] = target: Androgen receptor (Homo sapiens) (UniProt P10275); assay: qHTS assay to identify small molecule agonists of the androgen receptor (AR) signaling pathway in the presence of an antagonist (AID 1259381; calls by dose curve; note: nearly all actives have a fitted effect of over 15% in size)
How it was run: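 MDA-kb2 cells carrying MMTV-luciferase (AR/GR responsive), 3,000 cells/well, co-treated with 3.0 uM nilutamide final. Compounds at 15 concentrations, 16 hr at 37C without CO2. Luciferase luminescence read after 30 min with ONE-Glo.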

[19] = qHTS assay to identify small molecule phospholipidosis (PLD) inducers (AID 1259344; active = well fitted curve in the direction sought with a large enough effect; an effect the other way counts as inactive or inconclusive)
How it was run: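 HepG2 cells grown on collagen I take up LipidTOX Red while exposed to compound for 24 h; after fixation they are imaged at 20x and pit metrics are extracted.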
% is set by controls: 0 for no effect and ±100 for the full control effect.

Estrogen receptor beta (Homo sapiens), sequence (Q92731 whole entry, looked up): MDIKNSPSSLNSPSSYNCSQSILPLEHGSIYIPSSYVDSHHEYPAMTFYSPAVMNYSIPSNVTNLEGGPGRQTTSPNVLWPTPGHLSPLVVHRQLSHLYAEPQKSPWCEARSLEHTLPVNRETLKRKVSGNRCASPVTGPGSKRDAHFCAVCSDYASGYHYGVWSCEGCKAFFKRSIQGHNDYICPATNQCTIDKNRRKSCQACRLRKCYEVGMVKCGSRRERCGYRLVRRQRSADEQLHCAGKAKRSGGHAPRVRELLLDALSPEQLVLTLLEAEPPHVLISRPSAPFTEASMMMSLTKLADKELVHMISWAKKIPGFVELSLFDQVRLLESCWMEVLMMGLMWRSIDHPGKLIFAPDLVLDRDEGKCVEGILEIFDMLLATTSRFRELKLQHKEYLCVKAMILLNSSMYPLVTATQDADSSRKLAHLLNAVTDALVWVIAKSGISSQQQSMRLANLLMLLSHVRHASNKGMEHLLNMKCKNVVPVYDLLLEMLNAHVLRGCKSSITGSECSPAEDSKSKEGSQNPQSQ
Estrogen receptor (Homo sapiens), sequence (P03372 whole entry, looked up): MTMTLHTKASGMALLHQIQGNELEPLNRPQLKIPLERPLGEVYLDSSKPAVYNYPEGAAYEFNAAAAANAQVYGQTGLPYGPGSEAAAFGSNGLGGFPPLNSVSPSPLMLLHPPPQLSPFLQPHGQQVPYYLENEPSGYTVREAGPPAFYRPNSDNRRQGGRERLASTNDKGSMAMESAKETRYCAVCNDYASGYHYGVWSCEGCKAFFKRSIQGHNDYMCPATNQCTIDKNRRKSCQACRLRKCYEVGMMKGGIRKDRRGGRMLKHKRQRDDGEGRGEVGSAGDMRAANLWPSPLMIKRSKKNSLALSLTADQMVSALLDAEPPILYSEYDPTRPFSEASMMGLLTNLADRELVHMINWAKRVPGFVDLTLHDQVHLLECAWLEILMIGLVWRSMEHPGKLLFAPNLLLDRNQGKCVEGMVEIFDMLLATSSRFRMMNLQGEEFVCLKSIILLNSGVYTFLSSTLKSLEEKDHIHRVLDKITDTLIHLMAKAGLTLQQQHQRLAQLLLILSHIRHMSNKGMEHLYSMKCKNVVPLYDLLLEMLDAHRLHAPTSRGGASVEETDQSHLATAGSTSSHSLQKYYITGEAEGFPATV
Androgen receptor (Homo sapiens), sequence (P10275 whole entry, looked up): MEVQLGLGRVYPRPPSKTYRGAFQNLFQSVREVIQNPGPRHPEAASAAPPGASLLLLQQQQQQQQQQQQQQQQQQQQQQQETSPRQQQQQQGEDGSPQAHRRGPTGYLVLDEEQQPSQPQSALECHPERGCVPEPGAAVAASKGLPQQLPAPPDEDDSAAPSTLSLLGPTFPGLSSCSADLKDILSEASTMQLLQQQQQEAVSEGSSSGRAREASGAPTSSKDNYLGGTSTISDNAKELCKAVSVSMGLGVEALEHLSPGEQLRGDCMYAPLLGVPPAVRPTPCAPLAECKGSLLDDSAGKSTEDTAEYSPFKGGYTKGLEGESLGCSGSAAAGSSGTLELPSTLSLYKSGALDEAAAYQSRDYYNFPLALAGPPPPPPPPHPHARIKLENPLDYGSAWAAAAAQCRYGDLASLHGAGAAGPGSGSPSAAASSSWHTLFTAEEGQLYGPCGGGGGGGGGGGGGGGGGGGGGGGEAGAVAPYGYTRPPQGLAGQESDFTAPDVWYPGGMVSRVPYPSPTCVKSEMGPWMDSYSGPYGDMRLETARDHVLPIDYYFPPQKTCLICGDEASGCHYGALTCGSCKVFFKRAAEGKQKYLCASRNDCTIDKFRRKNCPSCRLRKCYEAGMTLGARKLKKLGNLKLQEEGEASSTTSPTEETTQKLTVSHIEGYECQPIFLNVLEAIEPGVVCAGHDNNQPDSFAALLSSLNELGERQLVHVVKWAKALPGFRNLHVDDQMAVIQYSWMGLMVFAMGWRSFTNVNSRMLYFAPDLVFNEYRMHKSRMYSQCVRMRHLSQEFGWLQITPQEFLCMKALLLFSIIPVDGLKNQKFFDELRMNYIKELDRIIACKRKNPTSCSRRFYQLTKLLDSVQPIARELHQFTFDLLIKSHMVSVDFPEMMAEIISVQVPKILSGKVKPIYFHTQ

CCOc1nc(F)cc2nc(S(=O)(=O)Nc3c(Cl)cccc3Cl)nn12
inactive: Potency [1] | Potency [2] | Potency [3] | Potency [4] | Potency [5] | Potency [6] | Potency [7] | Potency [8] | Potency [9] | Potency [10] | Potency [11] | outcome [12]

CCOC(=O)C(Cl)C(C)=O (stereo unspecified)
inactive: Potency [1] | Potency [2] | Potency [3] | Potency [4] | Potency [5] | Potency [6] | Potency [13] | Potency [14] | Potency [8] | Potency [15] | Potency [10] | Potency [11] | Potency [16] | outcome [12]

O=C1C(=O)c2cccc3cccc1c23
active: Potency [4] 54.4 µM | Potency [8] 4.32 µM | Potency [10] 43.2 µM
inactive: Potency [1] | Potency [2] | Potency [3] | Potency [5] | Potency [6] | Potency [13] | Potency [9] | Potency [15] | Potency [11] | Potency [16] | outcome [12]

C=CCCl
inactive: Potency [1] | Potency [2] | Potency [3] | Potency [4] | Potency [5] | Potency [6] | Potency [13] | Potency [14] | Potency [8] | Potency [15] | Potency [10] | Potency [11] | Potency [16] | outcome [12]

CCOc1ccc(C(C)(C)COCc2cccc(Oc3ccccc3)c2)cc1
inactive: Potency [1] | Potency [2] | Potency [3] | Potency [4] | Potency [5] | Potency [6] | Potency [14] | Potency [7] | Potency [8] | Potency [17] | Potency [9] | Potency [11] | Potency [16] | outcome [12]

O=C(CBr)c1ccccc1
active: Potency [8] 34.6 µM
inactive: Potency [1] | Potency [2] | Potency [3] | Potency [4] | Potency [5] | Potency [6] | Potency [13] | Potency [7] | Potency [15] | Potency [10] | Potency [11] | Potency [16] | outcome [12]

C=C(C#N)CCC#N
inactive: Potency [1] | Potency [2] | Potency [3] | Potency [4] | Potency [5] | Potency [6] | Potency [13] | Potency [14] | Potency [8] | Potency [17] | Potency [9] | Potency [15] | Potency [10] | Potency [11] | outcome [12]

O=[N+]([O-])c1cc(C(F)(F)F)cc([N+](=O)[O-])c1Cl
inactive: Potency [1] | Potency [2] | Potency [3] | Potency [4] | Potency [5] | Potency [6] | Potency [7] | Potency [16] | outcome [12]
active: Potency [13] 30.8 µM | Potency [14] 24.4 µM | Potency [10] 54.7 µM

O=[Se]=O
inactive: Potency [1] | Potency [2] | Potency [5] | Potency [6] | Potency [13] | Potency [14] | Potency [7] | Potency [8] | Potency [17] | Potency [9] | Potency [10] | Potency [11] | Potency [16] | outcome [12]
active: Potency [3] 12.1 µM | Potency [15] 9.62 µM

O=C(OC1CCCCC1)c1ccccc1C(=O)OC1CCCCC1
inactive: Potency [1] | Potency [2] | Potency [3] | Potency [4] | Potency [5] | Potency [6] | Potency [13] | Potency [14] | Potency [16] | outcome [12]
active: Potency [8] 51.2 µM

CCN(C)N=O
inactive: Potency [1] | Potency [2] | Potency [3] | Potency [4] | Potency [5] | Potency [6] | Potency [13] | Potency [14] | Potency [7] | Potency [8] | Potency [10] | Potency [11] | outcome [12]

Cl/C=C\Cl
inactive: Potency [1] | Potency [2] | Potency [3] | Potency [4] | Potency [5] | Potency [6] | Potency [13] | Potency [14] | Potency [8] | Potency [15] | Potency [10] | Potency [11] | Potency [16] | outcome [12]

CC(Cl)C(C)Cl (stereo unspecified)
inactive: Potency [1] | Potency [2] | Potency [3] | Potency [4] | Potency [5] | Potency [6] | Potency [13] | Potency [14] | Potency [17] | Potency [9] | Potency [15] | Potency [10] | Potency [11] | Potency [16]

CC(C)(OO)c1ccccc1
inactive: Potency [1] | Potency [2] | Potency [3] | Potency [4] | Potency [5] | Potency [6] | Potency [13] | Potency [14] | Potency [7] | Potency [15] | Potency [10] | Potency [11] | Potency [16] | outcome [12]

O=C=Nc1ccc(Cl)cc1
inactive: Potency [1] | Potency [2] | Potency [3] | Potency [4] | Potency [6] | Potency [13] | Potency [7] | Potency [17] | Potency [9] | Potency [16]
active: Potency [10] 2.43 µM

CN(C)c1ccc(N(C)C)cc1
active: Potency [2] 61.3 µM | Potency [4] 30.7 µM | Potency [13] 24.4 µM | Potency [7] 24.4 µM
inactive: Potency [1] | Potency [3] | Potency [6] | Potency [14] | Potency [8] | Potency [17] | Potency [15] | Potency [16] | outcome [12]

CC(C)=CCOc1c2occc2cc2ccc(=O)oc12
inactive: Potency [1] | Potency [2] | Potency [3] | Potency [4] | Potency [5] | Potency [6] | Potency [13] | Potency [14] | Potency [17] | Potency [9] | Potency [15] | Potency [10] | Potency [18] | Potency [11] | Potency [16] | outcome [12]

Clc1cc(Cl)c(Cl)c(Cl)c1
inactive: Potency [1] | Potency [2] | Potency [3] | Potency [4] | Potency [5] | Potency [6] | Potency [13] | Potency [14] | Potency [8] | Potency [15] | Potency [10] | Potency [11] | Potency [16] | outcome [12]

C(=NC1CCCCC1)=NC1CCCCC1
active: Potency [3] 8.69 µM | Potency [4] 43.3 µM | Potency [15] 2.45 µM and 4.86 µM
inactive: Potency [1] | Potency [2] | Potency [5] | Potency [6] | Potency [13] | Potency [14] | Potency [7] | Potency [17] | Potency [10] | Potency [11] | Potency [16] | outcome [12]

CC(C)(C)C(O)C(Oc1ccc(Cl)cc1)n1cncn1 (stereo unspecified)
inactive: Potency [1] | Potency [2] | Potency [3] | PLD induction [19] -1.67% [at 3.15 µM] | Potency [5] | Potency [6] | Potency [13] | Potency [7] | Potency [15] | Potency [11] | outcome [12]
